Measured values as given in ChEMBL document CHEMBL3988442, “University of Dundee, Small-Polar-MMV Screening Library” (2021).
For some of these results: Measured potencies and affinities stand elsewhere.

What was measured:
Design in all cases: scale not given: direction of the effect not stated beside the values
[1] = biological target: Protein translocase subunit SecA (Escherichia coli (strain K12)) (UniProt P10408); experiment: Assay to Identify E. coli SecA ATPase Inhibitors; type: functional; settings: 30 µM
Protein translocase subunit SecA (Escherichia coli (strain K12)), sequence (P10408 whole entry): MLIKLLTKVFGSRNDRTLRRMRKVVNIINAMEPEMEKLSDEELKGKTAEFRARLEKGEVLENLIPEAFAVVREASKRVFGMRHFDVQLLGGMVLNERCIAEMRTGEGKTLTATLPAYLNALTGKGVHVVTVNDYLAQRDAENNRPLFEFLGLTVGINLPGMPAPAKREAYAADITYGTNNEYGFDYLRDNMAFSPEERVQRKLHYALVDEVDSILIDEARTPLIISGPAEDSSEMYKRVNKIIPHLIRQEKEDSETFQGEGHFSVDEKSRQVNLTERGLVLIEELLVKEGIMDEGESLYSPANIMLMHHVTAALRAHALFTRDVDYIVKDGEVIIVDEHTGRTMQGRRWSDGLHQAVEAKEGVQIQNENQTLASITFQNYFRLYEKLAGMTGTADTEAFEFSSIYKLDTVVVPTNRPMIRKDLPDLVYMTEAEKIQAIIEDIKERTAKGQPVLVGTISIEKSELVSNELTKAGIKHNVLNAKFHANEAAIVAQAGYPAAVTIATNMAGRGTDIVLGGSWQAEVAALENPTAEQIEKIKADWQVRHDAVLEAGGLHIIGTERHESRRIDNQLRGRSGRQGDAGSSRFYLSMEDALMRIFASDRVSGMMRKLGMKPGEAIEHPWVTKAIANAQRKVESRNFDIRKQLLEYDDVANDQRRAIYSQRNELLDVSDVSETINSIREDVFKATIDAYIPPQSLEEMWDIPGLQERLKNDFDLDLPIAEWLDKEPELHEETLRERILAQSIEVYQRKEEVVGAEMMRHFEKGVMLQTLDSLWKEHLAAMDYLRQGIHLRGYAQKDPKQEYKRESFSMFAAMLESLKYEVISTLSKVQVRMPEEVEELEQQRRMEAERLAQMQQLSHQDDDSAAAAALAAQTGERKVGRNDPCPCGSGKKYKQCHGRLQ

[2] = biological target: T1, Ubiquitin-activating enzyme e1, putative (Leishmania donovani (strain BPK282A1)) (UniProt E9BSI1); experiment: Leishmania donovani Ubiquitin Activating Enzyme (LdE1); type: functional; settings: 30 µM
T1 sequence (whole entry): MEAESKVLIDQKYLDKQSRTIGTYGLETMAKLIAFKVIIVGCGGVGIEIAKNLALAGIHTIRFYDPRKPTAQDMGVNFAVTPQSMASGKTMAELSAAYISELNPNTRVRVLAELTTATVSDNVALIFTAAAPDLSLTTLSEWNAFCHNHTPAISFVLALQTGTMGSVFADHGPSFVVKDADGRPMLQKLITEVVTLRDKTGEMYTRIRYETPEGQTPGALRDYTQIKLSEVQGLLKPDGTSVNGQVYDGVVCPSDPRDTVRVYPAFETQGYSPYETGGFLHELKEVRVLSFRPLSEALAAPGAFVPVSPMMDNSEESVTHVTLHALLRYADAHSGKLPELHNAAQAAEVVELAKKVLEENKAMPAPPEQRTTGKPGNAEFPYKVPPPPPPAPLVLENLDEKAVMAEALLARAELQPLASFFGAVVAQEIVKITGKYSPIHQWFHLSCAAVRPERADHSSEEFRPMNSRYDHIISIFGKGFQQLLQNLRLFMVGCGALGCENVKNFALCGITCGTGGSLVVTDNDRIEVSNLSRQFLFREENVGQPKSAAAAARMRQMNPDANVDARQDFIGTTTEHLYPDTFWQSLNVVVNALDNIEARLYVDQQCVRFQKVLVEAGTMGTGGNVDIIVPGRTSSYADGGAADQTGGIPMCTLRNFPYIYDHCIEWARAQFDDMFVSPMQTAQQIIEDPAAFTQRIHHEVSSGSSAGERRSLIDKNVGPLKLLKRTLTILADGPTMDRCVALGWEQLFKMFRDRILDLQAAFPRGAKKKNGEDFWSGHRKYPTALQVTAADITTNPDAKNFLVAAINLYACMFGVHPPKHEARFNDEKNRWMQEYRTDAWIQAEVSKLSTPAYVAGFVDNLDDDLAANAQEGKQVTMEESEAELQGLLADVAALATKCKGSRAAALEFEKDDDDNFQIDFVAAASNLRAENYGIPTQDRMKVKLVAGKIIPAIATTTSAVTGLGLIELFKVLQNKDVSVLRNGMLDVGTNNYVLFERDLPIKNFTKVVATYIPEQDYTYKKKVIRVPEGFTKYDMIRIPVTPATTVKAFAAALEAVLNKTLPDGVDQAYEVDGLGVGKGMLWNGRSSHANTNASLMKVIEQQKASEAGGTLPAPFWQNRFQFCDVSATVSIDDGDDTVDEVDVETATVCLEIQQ

[3] = biological target: AMP-activated protein kinase, AMPK (Homo sapiens) (UniProt P54646+O43741+P54619+Q9UGJ0+Q9Y478+Q13131+Q9UGI9); experiment: AMP-dependent Kinase enzyme assay. An in vitro enzyme assay that detects ADP turnover that is directly proportional to AMPK activity. This uses naive AMPK that is activated during the assay with MK-8722; type: functional; settings: 30 µM
[4] = biological target: Sialic acid-binding Ig-like lectin 9 (Homo sapiens) (UniProt Q9Y336); experiment: Hs-Siglec9 ALPHAscreen SOP 20170721; settings: 10 µM
Sialic acid-binding Ig-like lectin 9 (Homo sapiens), sequence (Q9Y336 whole entry): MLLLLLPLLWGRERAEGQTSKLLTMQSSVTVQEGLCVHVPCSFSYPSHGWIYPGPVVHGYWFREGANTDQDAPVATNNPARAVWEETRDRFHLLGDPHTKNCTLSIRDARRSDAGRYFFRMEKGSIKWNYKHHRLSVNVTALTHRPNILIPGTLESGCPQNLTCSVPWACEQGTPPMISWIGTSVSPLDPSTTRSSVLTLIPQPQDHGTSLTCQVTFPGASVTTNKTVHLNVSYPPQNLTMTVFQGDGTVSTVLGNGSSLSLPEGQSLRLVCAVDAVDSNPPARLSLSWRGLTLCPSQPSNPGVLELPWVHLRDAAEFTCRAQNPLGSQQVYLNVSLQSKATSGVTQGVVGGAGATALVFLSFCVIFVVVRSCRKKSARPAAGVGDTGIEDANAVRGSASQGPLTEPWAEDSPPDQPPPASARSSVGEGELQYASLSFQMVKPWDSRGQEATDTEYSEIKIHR

Trypanosoma cruzi = experiment: Trypanosoma cruzi phosphomannomutase and mannose-1-phosphate guanylyltransferase assay; type: functional; settings: 10 µM
[5] = biological target: T2, Arginase-2, mitochondrial (Homo sapiens) (UniProt P78540); experiment: in vitro enzyme assay to detect the production of urea directly proportional to the activity of Arginase II; type: functional; settings: 33.3 µM; note: in the data most compounds retested in dose-response had high values
T2 sequence (whole entry): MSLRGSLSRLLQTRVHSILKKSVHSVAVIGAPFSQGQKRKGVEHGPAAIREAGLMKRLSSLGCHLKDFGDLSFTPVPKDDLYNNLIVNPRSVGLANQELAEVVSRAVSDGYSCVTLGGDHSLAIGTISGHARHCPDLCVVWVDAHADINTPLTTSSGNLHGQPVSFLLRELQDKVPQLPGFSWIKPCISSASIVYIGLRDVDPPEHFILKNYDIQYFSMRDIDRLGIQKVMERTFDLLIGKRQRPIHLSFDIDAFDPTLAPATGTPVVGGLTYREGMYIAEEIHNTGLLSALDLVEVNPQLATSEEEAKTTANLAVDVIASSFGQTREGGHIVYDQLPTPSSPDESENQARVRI

[6] = biological target: T3, Proteasome subunit beta (Trypanosoma cruzi) (UniProt O96673); experiment: Trypanosoma cruzi proteasome chymotrypsin-like activity (TcProtChymo) assay.; note: in the data most compounds retested in dose-response had high values; type: functional; settings: 9.37 µM
T3 sequence (whole entry): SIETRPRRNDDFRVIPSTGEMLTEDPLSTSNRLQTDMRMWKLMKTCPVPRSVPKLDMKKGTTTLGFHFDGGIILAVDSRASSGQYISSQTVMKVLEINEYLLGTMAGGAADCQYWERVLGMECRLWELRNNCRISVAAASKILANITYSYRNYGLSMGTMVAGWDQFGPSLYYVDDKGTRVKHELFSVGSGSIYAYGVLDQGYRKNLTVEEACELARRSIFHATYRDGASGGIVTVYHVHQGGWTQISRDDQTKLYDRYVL

Homo sapiens = organism: Homo sapiens; experiment: To identify inhibition of the IFN signalling (Jak-Stat) pathway via expression of an eGFP reporter gene under the control of an IFN-stimulated response element (ISRE) containing MxA promoter.; type: functional; settings: 30 µM
[7] = biological target: T4, Tyrosyl-tRNA synthetase, putative (Trypanosoma cruzi (strain CL Brener)) (UniProt Q4DSP6); experiment: Trypanosoma cruzi tyrosyl tRNA synthetase (TcYRS) _High Tyrosine SOP; type: functional; settings: 30 µM; note: in the data most compounds retested in dose-response had high values
T4 sequence (whole entry): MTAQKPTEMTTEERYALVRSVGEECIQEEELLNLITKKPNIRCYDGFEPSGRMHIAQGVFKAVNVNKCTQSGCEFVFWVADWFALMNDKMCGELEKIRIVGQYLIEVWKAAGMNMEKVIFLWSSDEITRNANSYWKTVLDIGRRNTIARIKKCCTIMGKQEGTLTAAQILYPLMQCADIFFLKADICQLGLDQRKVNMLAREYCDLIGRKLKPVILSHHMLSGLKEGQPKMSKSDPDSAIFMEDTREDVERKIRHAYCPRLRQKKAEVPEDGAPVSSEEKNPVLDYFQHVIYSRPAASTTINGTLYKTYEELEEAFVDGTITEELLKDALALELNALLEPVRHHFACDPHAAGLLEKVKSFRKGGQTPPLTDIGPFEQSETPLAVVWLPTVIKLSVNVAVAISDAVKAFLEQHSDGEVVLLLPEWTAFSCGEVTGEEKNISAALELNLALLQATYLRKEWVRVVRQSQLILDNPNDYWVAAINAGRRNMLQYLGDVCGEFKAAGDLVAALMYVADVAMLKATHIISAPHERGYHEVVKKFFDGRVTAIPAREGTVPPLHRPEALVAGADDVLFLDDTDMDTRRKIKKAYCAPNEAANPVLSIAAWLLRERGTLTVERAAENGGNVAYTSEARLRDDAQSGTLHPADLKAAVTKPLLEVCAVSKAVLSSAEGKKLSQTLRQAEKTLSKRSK

[8] = biological target: T4, Tyrosyl-tRNA synthetase, putative (Trypanosoma cruzi (strain CL Brener)); experiment: Trypanosoma cruzi tyrosyl tRNA synthetase (TcYRS) SOP; type: functional; settings: 30 µM
[9] = biological target: Chromo domain-containing protein 1 (Saccharomyces cerevisiae (strain ATCC 204508 / S288c) (Baker's yeast)) (UniProt P32657); experiment: ScCHD-1 Enzyme Inhibition Assay; type: functional; settings: 30 µM; note: in the data most compounds retested in dose-response had high values
Chromo domain-containing protein 1 (Saccharomyces cerevisiae (strain ATCC 204508 / S288c) (Baker's yeast)), sequence (P32657 whole entry, the tested form may be a part): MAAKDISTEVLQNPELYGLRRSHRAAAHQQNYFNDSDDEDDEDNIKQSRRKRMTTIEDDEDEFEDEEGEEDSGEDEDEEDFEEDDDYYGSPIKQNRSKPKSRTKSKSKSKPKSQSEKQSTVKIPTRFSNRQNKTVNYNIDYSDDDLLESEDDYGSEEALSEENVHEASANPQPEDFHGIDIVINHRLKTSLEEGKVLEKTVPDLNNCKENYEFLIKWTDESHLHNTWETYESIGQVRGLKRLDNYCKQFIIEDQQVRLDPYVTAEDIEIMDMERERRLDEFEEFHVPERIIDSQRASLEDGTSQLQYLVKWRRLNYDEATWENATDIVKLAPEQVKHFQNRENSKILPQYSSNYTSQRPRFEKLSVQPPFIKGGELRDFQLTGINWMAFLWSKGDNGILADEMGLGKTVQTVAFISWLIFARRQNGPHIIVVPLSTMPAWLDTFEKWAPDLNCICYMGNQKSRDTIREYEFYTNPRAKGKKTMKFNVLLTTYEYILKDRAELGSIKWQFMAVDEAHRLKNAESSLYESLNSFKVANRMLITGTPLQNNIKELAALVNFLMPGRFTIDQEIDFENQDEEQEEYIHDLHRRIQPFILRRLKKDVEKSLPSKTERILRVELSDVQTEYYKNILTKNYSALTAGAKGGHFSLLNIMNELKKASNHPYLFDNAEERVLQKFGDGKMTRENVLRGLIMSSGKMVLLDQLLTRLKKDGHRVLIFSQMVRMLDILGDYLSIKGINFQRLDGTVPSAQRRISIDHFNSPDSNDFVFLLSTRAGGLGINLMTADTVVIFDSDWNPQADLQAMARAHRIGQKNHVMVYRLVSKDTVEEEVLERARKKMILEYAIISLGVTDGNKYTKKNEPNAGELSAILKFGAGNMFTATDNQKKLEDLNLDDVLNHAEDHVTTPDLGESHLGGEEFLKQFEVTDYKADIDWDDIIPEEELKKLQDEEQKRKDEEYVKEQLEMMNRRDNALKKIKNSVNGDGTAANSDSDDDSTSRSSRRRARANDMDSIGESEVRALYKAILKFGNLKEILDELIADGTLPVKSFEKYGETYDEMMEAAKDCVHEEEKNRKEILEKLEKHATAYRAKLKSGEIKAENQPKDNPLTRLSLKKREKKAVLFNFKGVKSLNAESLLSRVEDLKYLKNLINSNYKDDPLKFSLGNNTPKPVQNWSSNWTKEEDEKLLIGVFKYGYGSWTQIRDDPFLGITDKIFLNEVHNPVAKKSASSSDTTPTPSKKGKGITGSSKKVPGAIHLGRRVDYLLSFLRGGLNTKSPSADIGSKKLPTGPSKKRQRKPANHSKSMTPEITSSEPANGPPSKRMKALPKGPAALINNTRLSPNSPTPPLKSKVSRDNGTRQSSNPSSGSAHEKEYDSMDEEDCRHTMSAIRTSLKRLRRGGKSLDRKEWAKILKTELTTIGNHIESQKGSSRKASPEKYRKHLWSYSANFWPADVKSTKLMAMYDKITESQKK

Row | SMILES | Percent Effect [1] [%] | Percent Effect [2] [%] | Percent Effect [3] [%] | Percent Effect [4] [%] | Percent Effect (Trypanosoma cruzi) [%] | Percent Effect [5] [%] | Percent Effect [6] [%] | Percent Effect (Homo sapiens) [%] | Percent Effect [7] [%] | Percent Effect [8] [%] | Percent Effect [9] [%]
1 | CNCC(=O)N1CC(c2cc(Nc3ncccn3)nc(C)n2)C1 | 0.103 | 10.7 | 6.11 | -7.15 | -4.33 | -1.63 | 8.9 | 13.8 | 10.6 | 16.7 | -1.56
2 | COc1ccc(-n2nnc(C(=O)NC(C)C)c2C2CC2)cc1 | -1.4 | 1.39 | -9.18 | 9.95 | 4.96 | 15 | 4.21 | 9.68 | 0 | 0 | -0.372
3 | CC(C)C(=O)NCC(=O)N(C)C1CCCN(CCc2ccccc2)C1 (stereo unspecified) | -2.17 | 10.8 | 0.942 | 15.5 | 4.25 | -0.952 | 11.9 | -0.751 | 3.7 | 4.88 | -5.28
4 | CCOC(=O)N1CCN(c2nc(NCCCO)c3ccccc3n2)CC1 | -3.88 | -1.33 | 5.25 | 7.39 | 5.5 | -0.88 | 0.739 | 15.2 | 2.12 | 5.13 | -3.87
5 | Cc1ccsc1C(=O)NCCCn1nc2ccccn2c1=O | -1.75 | 16.2 | -0.37 | -0.759 | -3.99 | 1.66 | 9.52 | 20.9 | 5.94 | 18.3 | -8.98
6 | Cc1ccc(-c2cc(N)c(=O)n(CC(=O)NCC3CCCCC3)n2)s1 | -3.51 | 9.46 | 11.8 | -4.16 | -6.13 | -2.09 | 12.3 | 9.89 | -6.45 | 3.9 | -4.23
7 | CC(NC(=O)NCC1(c2ccccc2)CCC1)c1nncn1C (stereo unspecified) | -3.15 | 13.2 | -7.01 | -5.58 | -5.7 | 8.63 | 5.67 | -2.94 | 5.42 | 16.1 | -6.58
8 | Cc1[nH]ncc1C(=O)N1CCCC(n2cncn2)C1 (stereo unspecified) | -6.67 | 1.27 | 7.75 | 26.4 | -0.308 | 3.23 | 4.63 | 9.83 | 1.04 | 0 | -6.77
9 | O=C1c2cnc(N3CCOCC3)nc2CN1c1ccc2c(c1)OCO2 | -4.88 | 7.79 | 1.53 | 6.09 | 2.26 | -5.52 | 14.5 | -11.1 | 9.68 | 21 | 0.201
10 | CNS(=O)(=O)CCCN1CCCC1c1noc(C2CC2)n1 (stereo unspecified) | 0.851 | -2.53 | 9.34 | -2.31 | -2.74 | 4.56 | 9.91 | 10.4 | 0.493 | 1.27 | -7.17
11 | CCCS(=O)(=O)N1CCC2(CN(c3cnn(C)c3)C(=O)CN2C)C1 (stereo unspecified) | 1.02 | 10.8 | 5.11 | -11.2 | -4.69 | 0.833 | 20.4 | 6.16 | 6.93 | 8.54 | 1.55
